The values that follow come from PubChem BioAssay (NCI).

Compounds without any hit were thinned out: in the full panel of roughly 83,000, 20% have a hit.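 Interpretation: 100, growth as untreated; towards 0, rising growth inhibition; 0, no net growth; 0 to -100, cell death. Compounds scoring below 10 were considered active.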 Unmarked numbers belong to inactive results. The source made the active and inactive calls.

Test systems include HCT-15 colon; HT29 colon; SNB-75 CNS; SNB-19 CNS; U251 CNS; PC-3 prostate; SK-MEL-5 melanoma; UACC-62 melanoma; LOX IMVI melanoma; SK-MEL-28 melanoma; SK-MEL-2 melanoma; EKVX NSCLC; SN12C renal; UO-31 renal; TK-10 renal; ACHN renal; CAKI-1 renal; A498 renal; CCRF-CEM leukemia; MOLT-4 leukemia.
Holding throughout (test): NCI-60 one-dose screen, 48 h (100 = growth as untreated, 0 = no growth, -100 = all killed)
Conditions in all cases: 10 µM unless noted

With `CC(=O)[C@H]1CC[C@H]2[C@@H]3C[C@H](C)C4=CC(=O)CC[C@]4(C)[C@H]3C(=O)C[C@]12C`, the growth in the experiment with HCT-15 colon was 97.3%; with HT29 colon, 101%; in the experiment with SNB-75 CNS, 89.6%; with SNB-19 CNS it was 100%; with U251 CNS, 98.2%; in the experiment on PC-3 prostate, 91.2%. In addition, the growth with SK-MEL-5 melanoma is 100%; in the experiment with UACC-62 melanoma, 97.1%; in the experiment with LOX IMVI melanoma, 92.2%; in the experiment with SK-MEL-28 melanoma, 115%; in the experiment on SK-MEL-2 melanoma it was 98.9%; with EKVX NSCLC, 114%. Besides, the growth in the experiment with SN12C renal was 94.5%; in the experiment on UO-31 renal it was 87%; in the experiment with TK-10 renal it was 104%; in the experiment with ACHN renal, 95.8%; in the experiment on CAKI-1 renal it was 94.8%; with A498 renal, 74%. In addition, the growth was 104% in the experiment with CCRF-CEM leukemia and 92.3% with MOLT-4 leukemia.
With `Cc1nn(-c2ccccc2)cc1/C=C1\SC(N2CCCCC2)=NC1=O`, the growth was 22% in the experiment with HCT-15 colon; 55.4% in the experiment on HT29 colon; 102% with SNB-75 CNS; 82.5% in the experiment with SNB-19 CNS; 79.4% with U251 CNS; 71% in the experiment on PC-3 prostate. Besides, the growth in the experiment on SK-MEL-5 melanoma is 68.8%; in the experiment with UACC-62 melanoma it was 78.4%; in the experiment with LOX IMVI melanoma, 68.1%; in the experiment with SK-MEL-28 melanoma, 108%; in the experiment on SK-MEL-2 melanoma it was 94%; in the experiment on EKVX NSCLC, 94.2%. For the same compound, the growth in the experiment on SN12C renal was 93%; in the experiment on UO-31 renal it was 65.1%; in the experiment with TK-10 renal it was 78.5%; in the experiment with ACHN renal it was 74.7%; with CAKI-1 renal it was 39.8%; in the experiment with A498 renal, 71.3%. Moreover, the growth in the experiment with CCRF-CEM leukemia is 43.6%; with MOLT-4 leukemia, 58.6%.
As to `CN(C)c1ncnc2c1ncn2C1CCCCO1` (stereo not drawn), the growth was 100% in the experiment with HCT-15 colon; 109% with HT29 colon; 86.4% in the experiment on SNB-75 CNS; 97.1% in the experiment on SNB-19 CNS; 108% in the experiment with U251 CNS; 91.3% in the experiment on PC-3 prostate. Moreover, the growth was 107% in the experiment with SK-MEL-5 melanoma; 84.5% in the experiment with UACC-62 melanoma; 101% in the experiment on LOX IMVI melanoma; 97.6% with SK-MEL-28 melanoma; 102% with SK-MEL-2 melanoma; 102% in the experiment with EKVX NSCLC. Moreover, the growth with SN12C renal is 93.8%; in the experiment with UO-31 renal, 73.2%; with TK-10 renal, 101%; in the experiment on ACHN renal, 104%; in the experiment with CAKI-1 renal, 102%; in the experiment on CCRF-CEM leukemia, 94.9%. Moreover, the growth with MOLT-4 leukemia was 95.1%.
For the compound `Cc1cc(=O)oc2cc(OCCn3c(C)nn(-c4ccc(Cl)cc4)c3=O)ccc12`, the growth was 17.7% in the experiment on HCT-15 colon; 0.696% (active) in the experiment with HT29 colon; 20.4% in the experiment with SNB-75 CNS; 54.5% in the experiment on SNB-19 CNS; 31.4% with U251 CNS; 48.5% in the experiment on PC-3 prostate. In addition, the growth was 10.8% with SK-MEL-5 melanoma; 43.3% in the experiment with UACC-62 melanoma; 48% in the experiment on LOX IMVI melanoma; 40.8% with SK-MEL-28 melanoma; 3.55% (active) with SK-MEL-2 melanoma; 58.7% in the experiment with EKVX NSCLC. For the same compound, the growth in the experiment on SN12C renal was 51.8%; in the experiment with UO-31 renal, 42.8%; in the experiment on TK-10 renal, 59.6%; with ACHN renal, 41.9%; with CAKI-1 renal, 19.5%; in the experiment with A498 renal, 25.7%. The growth in the experiment with CCRF-CEM leukemia is 13.4%; in the experiment on MOLT-4 leukemia it was 37.6%.
For `COc1ccc(NS(=O)(=O)N2CCCCC2)cc1`, the growth is 115% with HCT-15 colon; 102% in the experiment with HT29 colon; 115% in the experiment with SNB-75 CNS; 96.4% with SNB-19 CNS; 111% in the experiment on U251 CNS; 91.8% in the experiment on PC-3 prostate. The growth with SK-MEL-5 melanoma is 97.1%; in the experiment with UACC-62 melanoma it was 82.5%; in the experiment on LOX IMVI melanoma, 100%; with SK-MEL-28 melanoma, 123%; with SK-MEL-2 melanoma it was 99.1%; with EKVX NSCLC it was 115%. The growth was 93% in the experiment on SN12C renal; 76.4% in the experiment with UO-31 renal; 102% in the experiment on TK-10 renal; 104% in the experiment with ACHN renal; 103% in the experiment on CAKI-1 renal; 80% in the experiment with A498 renal. Further, the growth in the experiment with CCRF-CEM leukemia was 89.6%; with MOLT-4 leukemia it was 99.8%.
Turning to `C[C@H]1C(=O)N2c3ccccc3[C@@]3(O)C[C@@H](n4cnc5ccccc5c4=O)C(=O)N1[C@@H]23`, the growth is 109% with HCT-15 colon; 120% in the experiment with HT29 colon; 98.3% in the experiment on SNB-75 CNS; 99.7% with SNB-19 CNS; 101% in the experiment with U251 CNS; 95.6% in the experiment on PC-3 prostate. For the same compound, the growth in the experiment on SK-MEL-5 melanoma was 123%; with UACC-62 melanoma, 98.3%; in the experiment on LOX IMVI melanoma, 97.7%; with SK-MEL-28 melanoma it was 100%; with SK-MEL-2 melanoma, 19.2%; with EKVX NSCLC it was 103%. For the same compound, the growth in the experiment with SN12C renal is 120%; in the experiment on UO-31 renal, 86.5%; in the experiment on TK-10 renal, 109%; in the experiment with ACHN renal, 104%; with CAKI-1 renal, 99.2%; in the experiment on A498 renal, 121%. Also, the growth in the experiment with CCRF-CEM leukemia was 95%; with MOLT-4 leukemia, 105%.
With `CCOC(=O)CNC(=O)C1(NC(=O)CNC(=O)OCc2ccccc2)CCCC1`, the growth with HCT-15 colon is 102%; in the experiment on HT29 colon, 105%; in the experiment on SNB-75 CNS, 83.9%; with SNB-19 CNS, 102%; in the experiment on U251 CNS, 106%; in the experiment on PC-3 prostate, 98.7%. Moreover, the growth with SK-MEL-5 melanoma was 112%; with UACC-62 melanoma, 97%; in the experiment on LOX IMVI melanoma, 95.4%; in the experiment with SK-MEL-28 melanoma it was 107%; in the experiment on SK-MEL-2 melanoma it was 107%; in the experiment with EKVX NSCLC it was 99.4%. For the same compound, the growth is 93.8% with SN12C renal; 98.6% with UO-31 renal; 102% in the experiment on TK-10 renal; 103% in the experiment with ACHN renal; 95.2% in the experiment on CAKI-1 renal; 102% in the experiment with CCRF-CEM leukemia. Also, in the experiment with MOLT-4 leukemia, the growth is 106%.
On to `CCCCCN1C(=O)CCC1=O`, for which the growth is 106% in the experiment with HCT-15 colon; 102% with HT29 colon; 98.6% with SNB-75 CNS; 101% with SNB-19 CNS; 99% in the experiment on U251 CNS; 95.1% in the experiment with PC-3 prostate. Besides, the growth in the experiment with SK-MEL-5 melanoma was 102%; with UACC-62 melanoma, 99.3%; in the experiment on LOX IMVI melanoma, 102%; with SK-MEL-28 melanoma, 110%; with SK-MEL-2 melanoma, 103%; in the experiment with EKVX NSCLC, 98.9%. Also, the growth in the experiment with SN12C renal is 101%; with UO-31 renal, 85.8%; with TK-10 renal, 106%; in the experiment with ACHN renal, 104%; in the experiment with CAKI-1 renal, 91.8%; in the experiment with A498 renal, 106%. Also, the values for the growth in the experiment on CCRF-CEM leukemia and in the experiment on MOLT-4 leukemia were -52.3% (active) and 110%, respectively.
